Test results taken from PubChem BioAssay AID1851 (National Center for Advancing Translational Sciences (NCATS), 2009).
Several values for one entry are separate records, joined by “and”; a condition that tells them apart may be missing. Equal values may be shown once. Out of some 16,000 compounds screened, about 5,100 (32%) were called active. Not shown: some 25% with an inconclusive outcome. Calls come from the whole dose curve; as a rule, active = well fitted curve in the direction sought with a large enough effect; inconclusive = small, poorly fitted or top-dose-only effect, or effect the other way; inactive = no such curve, though single readings can be large or run the other way. Some of the results follow.

Target: Cytochrome P450 3A4 (Homo sapiens) (UniProt P08684)
Sequence (P08684 whole entry, looked up): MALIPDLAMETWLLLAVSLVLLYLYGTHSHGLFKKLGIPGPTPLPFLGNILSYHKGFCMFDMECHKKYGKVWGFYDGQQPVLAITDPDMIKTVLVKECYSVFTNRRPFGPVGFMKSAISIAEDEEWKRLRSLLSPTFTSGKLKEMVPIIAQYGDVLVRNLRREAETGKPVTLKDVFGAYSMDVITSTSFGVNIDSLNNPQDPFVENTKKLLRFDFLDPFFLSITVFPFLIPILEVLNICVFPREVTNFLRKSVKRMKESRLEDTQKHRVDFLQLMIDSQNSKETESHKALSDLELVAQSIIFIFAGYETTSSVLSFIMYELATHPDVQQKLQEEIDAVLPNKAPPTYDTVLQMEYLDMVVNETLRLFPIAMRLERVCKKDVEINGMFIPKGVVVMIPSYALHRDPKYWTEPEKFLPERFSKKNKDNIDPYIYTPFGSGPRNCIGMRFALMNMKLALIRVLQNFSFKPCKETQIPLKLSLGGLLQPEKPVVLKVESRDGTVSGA
Assay: Cytochrome panel assay with activity outcomes
Conditions: recombinant CYP, pro-luciferin dealkylation, luminescence, p450-cyp3a4; series mostly up to 57.1 µM
% is set by controls: 0 for no effect and ±100 for the full control effect.

Row | SMILES | AC50 | activity, negative = inhibition
1 | O=c1c(-c2nc3ccccc3s2)cccn1Cc1ccccc1 | 17.8 µM (active) | –
2 | Oc1ccc(Cl)cc1Cc1cc(Cl)cc(Cc2cc(Cl)ccc2O)c1O | – | -24.4% [at 11.4 µM] (inactive)
3 | CC1(C)C(=O)C(c2ccccc2)=C2CN3C(=O)N(CCc4ccccc4)C(=O)C3(Cc3ccc(F)cc3)C=C21 (stereo unspecified) | 3.16 µM (active) | –
4 | Cc1cccc2cc(=O)[nH]c(C)c12 | inactive | –
5 | Cc1nc2cnc(N3CCOCC3)nc2n(C)c1=O | inactive | –
6 | CCC[C@H]1C[C@H](C(=O)N[C@H]([C@@H]2O[C@H](SC)[C@@H](O)[C@H](O)[C@@H]2O)[C@H](C)O)N(C)C1 | inactive | –
7 | CC(C)(C)COS(=O)OCC(C)(C)C | – | -4.89% [at 11.4 µM] (inactive)
8 | COC(=O)[C@@]1(Cc2ccccc2)[C@H]2c3cc(C(=O)N4CCCC4)n(Cc4nc5ccccc5[nH]4)c3C[C@H]2CN1C(=O)c1ccccc1 | 1.26 µM (active) | –
9 | CC(C)NC[C@H](O)c1cc(O)cc(O)c1 | inactive | –
10 | O=C(O)c1cccnc1SCC(=O)N1CCCCCC1 | inactive | –
11 | c1ccc(CCNc2nnnn2-c2ccccc2)cc1 | – | -3.75% [at 2.29 µM] (inactive)
12 | Cc1c2cnccc2c(C)c2c1c1ccccc1n2CCOC(=O)c1ccccc1 | 0.631 µM (active) | –
13 | C#CCCCO/N=C1/[C@H]2O[C@@H]2[C@@H](O)[C@H]2[C@H]1CCn1c(=O)n(C)c(=O)n12 | – | -24.7% [at 11.4 µM] (inactive)
14 | O=C(CSC1CC(=O)N(CC(c2ccccc2)c2ccccc2)C1=O)Nc1ccc(Cl)cc1 (stereo unspecified) | 8.91 µM (active) | –
15 | c1csc(CNc2ccnc(-c3ccoc3)n2)c1 | 7.94 µM (active) | –
16 | O=C(c1ccccc1)[C@@H]1O[C@H]1c1ccc(-c2ccccc2)cc1 | inactive | –
17 | NC(=O)c1ccc(NC(=O)C2CCCO2)cc1 (stereo unspecified) | inactive | –
18 | CC(=O)Nc1ccc(S(=O)(=O)NC(CC(=O)NCCC2=CCCCC2)C(C)C)cc1 (stereo unspecified) | 15.8 µM (active) | –
19 | NC(=O)C[C@H](N)C(N)=O | – | 2.14% [at 11.4 µM] (inactive)
20 | O=C(Oc1ccccc1)N1CCC2(CCCN(c3ccc(-c4ccccc4)cc3)C2)CC1 | 31.6 µM (active) | –
21 | O=C1NCC2(CCN(CCc3ccccc3)CC2)O1 | inactive | –
22 | C/C(=N\OC(=O)c1cccc(C)c1)c1sc(-c2ccccc2)nc1C | inactive | –
23 | CC(C)(C)N1C(=O)[C@H]2[C@@H]3[C@H](O)[C@H](O)CC(=O)[C@H]3CC[C@H]2C1=O | – | -16.1% [at 11.4 µM] (inactive) and -10.3% [at 11.4 µM] (inactive)

Row | SMILES | AC50 | activity, negative = inhibition
24 | O=C(/C=C\NCC(=O)c1ccccc1)c1ccc(F)cc1 | 14.1 µM (active) | –
25 | O=C(O)NCc1ccccc1 (tested in a mixture with another compound) | – | -3.33% [at 11.4 µM] (inactive)
26 | C[C@]1(c2ccccc2)OC(C(=O)O)=CC1=O | inactive | –
27 | CCCCCSc1nncc(=O)[nH]1 | – | 2.96% [at 11.4 µM] (inactive)
28 | CCn1c(CC(C)C)n[nH]c1=S | inactive | –
29 | O=C(CCN1C(=O)S/C(=C\c2ccccc2)C1=O)Nc1ccc(S(=O)(=O)Nc2nccs2)cc1 | 5.01 µM (active) | –
30 | C[C@@](N)(Cc1ccc(O)cc1)C(=O)O | inactive | –
31 | C[C@]1(c2ccccc2)O[C@@H]2C[C@@H]3[C@@H]4CCC5=CC(=O)C=C[C@@]5(C)[C@]4(F)[C@H](O)C[C@]3(C)[C@@]2(C(=O)CO)O1 | 3.16 µM (active) | –
32 | C[N@+]1(CCC(=O)c2ccccc2)CC[C@H]2CC[C@H](C2)C1 | – | -5.07% [at 11.4 µM] (inactive)
33 | COc1ccc(-c2nc3cnc(N4CCN(C)CC4)nc3n(Cc3cccs3)c2=O)cc1 | inactive | –
34 | Cc1ccccc1-c1nc(Nc2ccncc2)c2ccccc2n1 | 6.31 µM (active) | –
35 | COC(=O)N1CCC2(CCCN(Cc3cc(C(F)(F)F)cc(C(F)(F)F)c3)C2)CC1 | inactive | –
36 | CCCCCCCCCCCCCCCCCCOC[C@@H](COP(=O)([O-])OCC[N+](C)(C)C)OC | inactive | –
37 | CCCn1nc2cc(C(=O)NCCc3ccc(C)cc3)ccc2c1OCC | 6.31 µM (active) | –
38 | O=C(NC(=S)Nc1ccc2c(c1)OCO2)c1ccccc1 | 0.631 µM (active) | –
39 | CN1CCCC[C@@H]1CCN1c2ccccc2Sc2ccc(S(C)=O)cc21 (stereo partly specified) | inactive | –
40 | CC(=O)Nc1ccc(OC[C@@H](O)CNC(C)C)cc1 | inactive | –
41 | O=C1c2ccccc2C(=O)N1CC(=O)N1c2ccccc2CCc2ccccc21 | 12.6 µM (active) | –
42 | O=C(O)c1ccc(S(=O)(=O)N=Nc2c(O)[nH]c3ccccc23)cc1 | – | 14.3% [at 11.4 µM] (inactive)
43 | O=S(=O)(NCc1cc(-c2ccccc2Cl)no1)c1ccccc1 | inactive | –
44 | COCCCN=CC1=C(O)CC(C)(C)CC1=O | inactive | –
45 | COCC(=O)Nc1ccc(-c2cn3cccnc3n2)cc1 | inactive | –
46 | CCOc1cc(C)c(S(=O)(=O)Nc2ccc3cn[nH]c3c2)cc1C | 0.316 µM (active) | –

Row | SMILES | AC50 | activity, negative = inhibition
47 | Cc1cccc(C(=O)NNC(=O)C2CCCO2)c1 (stereo unspecified) | inactive | –
48 | CS(=O)(=O)N1CCC[C@@]2(CCN(C(=O)Nc3ccccc3)C2)C1 | inactive | –
49 | O=S(=O)(c1ccc(Cl)s1)N1CCc2ccccc2C1 | inactive | –
50 | COc1ccc(-n2ccnc2SCC(=O)Nc2ccc(OC)cc2OC)cc1 | 3.98 µM (active) | –
51 | N#C/C(=C/N1CCOCC1)c1ccccc1 | inactive | –
52 | CCOC(=O)C1CCCN(C(=O)CCCOc2cc(=O)n(C)c3ccccc23)C1 (stereo unspecified) | 3.98 µM (active) | –
53 | COc1ccc2[nH]cc(CCNc3nc(-c4ccoc4)nc4ccccc34)c2c1 | 3.16 µM (active) | –
54 | COCCn1c(=O)c(-c2ccc(Cl)cc2)nc2cnc(N3CCOCC3)nc21 | inactive | –
55 | O=S(=O)(O)c1ccc(N=Nc2ccccc2)cc1 | – | 0.763% [at 11.4 µM] (inactive)
56 | CC(=O)OC[C@@H]1O[C@H](C/C=N\OC[C@@H](C)[C@H](OCc2ccccc2)C(C)C)C=C[C@@H]1OC(C)=O | – | -18.2% [at 11.4 µM] (inactive)
57 | COc1cccc(=O)c2c(C)n(-c3cc(C)cc(C)c3)c(C)c12 | 4.47 µM (active) | –
58 | Cc1cc(C)c(O)c(Cc2cccc(Cc3cc(C)cc(C)c3O)c2O)c1 | – | 6.11% [at 11.4 µM] (inactive)
59 | Cc1ccc(Cl)cc1N1CCN(S(=O)(=O)c2ccc3c(c2)OCCO3)CC1 | inactive | –
60 | CC1(C)Oc2ccc(NC(=O)c3ccco3)cc2O1 | inactive | –
61 | COc1cccc(-c2cc(NCc3cccs3)ncn2)c1 | 7.94 µM (active) | –
62 | O=C(NCCCN1CCCCCC1)C1CC(=O)N(CCc2ccccc2)C1 (stereo unspecified) | inactive | –
63 | COC(=O)c1ccccc1NC(=O)c1cc2nc(C3CC3)cc(C(F)(F)F)n2n1 | inactive | –
64 | CCCS(=O)(=O)N1CCCC(C(=O)NCCN2CCC(Cc3ccccc3)CC2)C1 (stereo unspecified) | inactive | –
65 | O=S(=O)(c1ccccc1)N1CCC[C@@]2(CCN(Cc3nccs3)C2)C1 | 3.16 µM (active) | –
66 | CCOCCCN1CC(C(=O)NCCc2ccc(C)cc2)CC1=O (stereo unspecified) | 15.8 µM (active) | –
67 | O=C(NCc1ccco1)c1cc(C(=O)C2CCCCC2)c[nH]1 | inactive | –
68 | COc1ccc(OC)c(NC(=O)c2cc3n(n2)C(C(F)(F)F)CC(c2ccc4c(c2)OCO4)N3)c1 (stereo unspecified) | 3.98 µM (active) | –
69 | CCOC(=O)NNc1nncc2ccccc12 | inactive | –

Row | SMILES | AC50 | activity, negative = inhibition
70 | CN(C)c1nc(C#N)nc(N2CCOCC2)n1 | inactive | –
71 | O=C(Nc1ccccc1)N1CCC2(CC1)CCN(C(=O)c1csnn1)CC2 | inactive | –
72 | CCc1c(C(=O)NCc2ccc3c(c2)OCO3)[nH]c(C)c1C(C)=O | 0.891 µM (active) | –
73 | O=C(NNC(=S)Nc1ccccc1)c1ccco1 | inactive | –
74 | CCSC(=N)N | inactive | –
75 | CCC(=O)c1ccc(OCC(O)CN2CCCCC2)cc1 (stereo unspecified) | inactive | –
76 | CC(C)(Sc1ccc(CCN(CCCCC2CCCCC2)C(=O)NC2CCCCC2)cc1)C(=O)O | 3.98 µM (active) | –
77 | NS(=O)(=O)c1cc(C(=O)O)c(Cl)c([N+](=O)[O-])c1Cl | – | -5.24% [at 11.4 µM] (inactive)
78 | CC(=O)Nc1c(S(=O)(=O)c2ccccc2)c2nc3ccccc3nc2n1Cc1ccccc1 | 4.47 µM (active) | –
79 | O=C(O)c1ccccc1-c1ccc(/C=c2\sc3nc4cc(Br)cnc4n3c2=O)o1 | inactive | –
80 | CO[C@H]1COC(=O)CCC[C@H](C)[C@H](OC)COC(=O)C/C=C\[C@@H]1C | – | -29.6% [at 11.4 µM] (inactive)
81 | O=c1nc2ccccc2c2n1C[C@H](CN1CCN(c3ccccc3)CC1)N2 | inactive | –
82 | O=C(c1cccc(F)c1)N1CCC[C@@]2(CCN(c3cccc(-c4ccccc4)c3)C2)C1 | 7.94 µM (active) | –
83 | COc1cccc(Cn2c(=O)c(CCc3ccccc3)nc3cnc(N4CCN(C)CC4)nc32)c1 | 15.8 µM (active) | –
84 | Cc1cc(C)n(-c2nc(Nc3ccccc3C)nc(-n3nc(C)cc3C)n2)n1 | 7.94 µM (active) | –
85 | Cc1ccc(S(=O)(=O)N[C@@H](CCc2ccccc2)CC(=O)C(C)(C)C)cc1 | 1.58 µM (active) | –
86 | CCOC(=O)c1cc(NC(=O)c2ccc(OC)cc2)c(=O)oc1-c1ccccc1 | inactive | –
87 | CNC(=O)c1ccc(-c2sc3nc(N4CCOCC4)c4c(c3c2N)CC(C)(C)OC4)o1 | 2.82 µM (active) | –
88 | CCOC(=O)C1CCCN(C(=O)CSCc2ccccc2)C1 (stereo unspecified) | 25.1 µM (active) | –
89 | CCCC[C@@H]1C[C@H]1C(NC(=O)c1ccco1)c1ccc(-c2ccccc2)cc1 (stereo partly specified) | 15.8 µM (active) | –
90 | Oc1cc(O)c2c(c1)O[C@H](c1ccc(O)c(O)c1)[C@H](O)C2 | inactive | –
91 | COC(=O)[C@@]1(Cc2ccc(OC)cc2)[C@H]2c3cc(C(=O)N(C)C)[nH]c3C[C@H]2CN1C(=O)c1ccccc1 | 1.58 µM (active) | –
